Data taken from PubChem BioAssay AID1159580 (chemical genetic matrix, 2015).
In all, about 5,500 compounds went through this assay and about 2,000 (36%) were called active. About 18% were inconclusive and are not listed. Rule as the data show it: active = normalized growth mostly below about 0.91 (no sharp cut-off); inconclusive = no clear call, values can overlap the other calls; inactive = mostly above about 0.92. Some of the results follow.

Experiment: chemical genetic growth profiling, strain panel (AID 1159580);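 also: tested at 20 µM; growth read once vehicle control cultures reached saturation at 30 °C; 1 = growth at the plate median or of vehicle wells; lower values mean less growth of the strain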
Settings: growth OD

Measured: normalized growth

CC(=O)OCC(=O)[C@@]1(O)CCC2C3C[C@H](C)C4=CC(=O)C=CC4(C)C3[C@@H](O)CC21C (some centres not stated)
inactive: S. cerevisiae deletion strains, locus YJR075W, strain HOC1, hits give low values 1.01 | S. cerevisiae deletion strains, locus YKL009W, strain mrt4, hits give low values 1.01 | S. cerevisiae deletion strains, locus YKL068W, hits give low values 1.02 | S. cerevisiae deletion strains, locus YKL085W, strain MDH1 (second series), hits give low values 0.995 | S. cerevisiae deletion strains, locus YKL085W, strain MDH1, hits give low values 0.995 | S. cerevisiae deletion strains, locus YKL160W, strain elf1, hits give low values 1.03 | S. cerevisiae deletion strains, locus YKL190W, strain CNB1, hits give low values 1 | S. cerevisiae deletion strains, locus YKR001C, strain vps1, hits give low values 0.997 | S. cerevisiae deletion strains, locus YKR026C, strain gcn3, hits give low values 1.01 | S. cerevisiae deletion strains, locus YKR091W, strain srl3, hits give low values 1.01 | S. cerevisiae deletion strains, locus YLL001W, strain dnm1, hits give low values 0.999 | S. cerevisiae deletion strains, locus YLL026W, hits give low values 1.01 | S. cerevisiae deletion strains, locus YLL041C, strain sdh2, hits give low values 1.01 | S. cerevisiae deletion strains, locus YLR027C, strain aat2, hits give low values 1.01 | S. cerevisiae deletion strains, locus YLR039C, strain RIC1, hits give low values 1.02 | S. cerevisiae deletion strains, locus YLR058C, strain SHM2, hits give low values 1.01 | S. cerevisiae deletion strains, locus YLR102C, strain apc9, hits give low values 1.01 | S. cerevisiae deletion strains, locus YLR113W, strain HOG1, hits give low values 1.02 | S. cerevisiae deletion strains, locus YLR221C, strain rsa3, hits give low values 0.997 | S. cerevisiae deletion strains, locus YLR258W, strain gsy2, hits give low values 1.03 | S. cerevisiae deletion strains, locus YLR262C, strain YPT6 (second series), hits give low values 1.03 | S. cerevisiae deletion strains, locus YLR262C, strain YPT6, hits give low values 1.01 | S. cerevisiae deletion strains, locus YLR268W, strain sec22, hits give low values 0.987 | S. cerevisiae deletion strains, locus YLR320W, strain mms22, hits give low values 1.01 | S. cerevisiae deletion strains, locus YLR330W, strain CHS5, hits give low values 1.01 | S. cerevisiae deletion strains, locus YLR342W, strain FKS1 (second series), hits give low values 1.03 | S. cerevisiae deletion strains, locus YLR342W, strain FKS1, hits give low values 1.02 | S. cerevisiae deletion strains, locus YLR357W, strain rsc2, hits give low values 1.03 | S. cerevisiae deletion strains, locus YLR370C, strain arc18, hits give low values 1.01 | S. cerevisiae deletion strains, locus YLR371W, strain rom2, hits give low values 1 | S. cerevisiae deletion strains, locus YLR384C, strain iki3, hits give low values 0.999 | S. cerevisiae deletion strains, locus YLR418C, strain cdc73, hits give low values 0.974 | S. cerevisiae deletion strains, locus YML016C, strain PPZ1, hits give low values 1 | S. cerevisiae deletion strains, locus YML032C, strain rad52, hits give low values 1.02 | S. cerevisiae deletion strains, locus YML120C, strain ndi1, hits give low values 1.02 | S. cerevisiae deletion strains, locus YML124C, strain tub3, hits give low values 1 | S. cerevisiae deletion strains, locus YMR058W, strain fet3, hits give low values 1.02 | S. cerevisiae deletion strains, locus YMR078C, strain ctf18, hits give low values 1 | S. cerevisiae deletion strains, locus YMR125W, strain sto1, hits give low values 1.04 | S. cerevisiae deletion strains, locus YMR129W, hits give low values 1.01 | S. cerevisiae deletion strains, locus YMR205C, strain PFK2, hits give low values 1.02 | S. cerevisiae deletion strains, locus YMR223W, strain ubp8, hits give low values 1.01 | S. cerevisiae deletion strains, locus YMR231W, strain pep5, hits give low values 1.02 | S. cerevisiae deletion strains, locus YMR263W, strain SAP30, hits give low values 1 | S. cerevisiae deletion strains, locus YMR307W, strain GAS1, hits give low values 1.03 | S. cerevisiae deletion strains, locus YNL067W, strain RPL9B, hits give low values 0.996 | S. cerevisiae deletion strains, locus YNL071W, strain lat1, hits give low values 1.01 | S. cerevisiae deletion strains, locus YNL128W, strain TEP1, hits give low values 1.01 | S. cerevisiae deletion strains, locus YNL153C, strain GIM3, hits give low values 0.998 | S. cerevisiae deletion strains, locus YNL183C, strain NPR1, hits give low values 0.962 | S. cerevisiae deletion strains, locus YNL209W, strain ssb2, hits give low values 1 | S. cerevisiae deletion strains, locus YNL233W, strain BNI4, hits give low values 1.01 | S. cerevisiae deletion strains, locus YNL248C, strain rpa49, hits give low values 1.02 | S. cerevisiae deletion strains, locus YNL250W, strain rad50, hits give low values 1 | S. cerevisiae deletion strains, locus YNL271C, strain bni1, hits give low values 1 | S. cerevisiae deletion strains, locus YNL298W, strain CLA4, hits give low values 1.01 | S. cerevisiae deletion strains, locus YNL307C, strain MCK1, hits give low values 1.01 | S. cerevisiae deletion strains, locus YNL322C, strain KRE1 (second series), hits give low values 1 | S. cerevisiae deletion strains, locus YNL322C, strain KRE1, hits give low values 1 | S. cerevisiae deletion strains, locus YNR049C, strain mso1, hits give low values 1.02 | S. cerevisiae deletion strains, locus YNR052C, strain pop2, hits give low values 1 | S. cerevisiae deletion strains, locus YOL006C, strain TOP1, hits give low values 1.01 | S. cerevisiae deletion strains, locus YOL012C, strain htz1 1.08 | S. cerevisiae deletion strains, locus YOL147C, strain pex11, hits give low values 1 | S. cerevisiae deletion strains, locus YOR001W, strain rrp6, hits give low values 0.988 | S. cerevisiae deletion strains, locus YOR061W, strain CKA2, hits give low values 1 | S. cerevisiae deletion strains, locus YOR069W, strain VPS5, hits give low values 1.01 | S. cerevisiae deletion strains, locus YOR070C, strain gyp1, hits give low values 1.02 | S. cerevisiae deletion strains, locus YOR080W, strain dia2, hits give low values 1.06 | S. cerevisiae deletion strains, locus YOR083W, strain WHI5, hits give low values 1.02 | S. cerevisiae deletion strains, locus YOR106W, strain vam3, hits give low values 1.01 | S. cerevisiae deletion strains, locus YOR136W, strain idh2, hits give low values 1.01 | S. cerevisiae deletion strains, locus YOR144C, strain elg1, hits give low values 1.01 | S. cerevisiae deletion strains, locus YOR184W, strain ser1, hits give low values 1.01 | S. cerevisiae deletion strains, locus YOR231W, strain MKK1, hits give low values 1.02 | S. cerevisiae deletion strains, locus YOR265W, strain rbl2, hits give low values 1.01 | S. cerevisiae deletion strains, locus YOR270C, strain vph1, hits give low values 0.982 | S. cerevisiae deletion strains, locus YOR290C, strain snf2, hits give low values 1.03 | S. cerevisiae deletion strains, locus YOR316C, strain cot1, hits give low values 1 | S. cerevisiae deletion strains, locus YPL051W, strain arl3, hits give low values 1.03 | S. cerevisiae deletion strains, locus YPL055C, strain LGE1, hits give low values 0.999 | S. cerevisiae deletion strains, locus YPL078C, strain atp4, hits give low values 1.03 | S. cerevisiae deletion strains, locus YPL106C, strain sse1, hits give low values 1.04 | S. cerevisiae deletion strains, locus YPL240C, strain hsp82, hits give low values 0.994 | S. cerevisiae deletion strains, locus YPL241C, strain CIN2, hits give low values 1.01 | S. cerevisiae deletion strains, locus YPL256C, strain CLN2, hits give low values 1.01 | S. cerevisiae deletion strains, locus YPR119W, strain clb2, hits give low values 1.01 | S. cerevisiae deletion strains, locus YPR141C, strain kar3, hits give low values 1.01 | S. cerevisiae deletion strains, locus YPR163C, strain tif3, hits give low values 1.01 | S. cerevisiae deletion strains, locus YPR167C, strain met16, hits give low values 0.995 | S. cerevisiae deletion strains, strain wtn01, hits give low values 1.01 | S. cerevisiae strains, strain wild type, hits give low values 1
